Inconclusive results are not listed. Active and inactive are the calls of the source. Unless noted, calls follow the shape of the dose curve; as a rule, active = well fitted curve in either direction with a large enough effect (not every such curve was filed as active); inconclusive = small, poorly fitted or top-dose-only effect, or another doubt; inactive = flat fitted curve, though single readings scatter.
Columns and labels:
[1] = AP1 Signaling Pathway (AID 357); settings: ME-180 AP-1-bla reporter, EGF-induced, beta-lactamase ratio, 5 h;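 also: ME-180 reporter cells stimulated with EGF at its EC50 level; % is scaled to controls: 0 for no effect and ±100 for the full control effect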
Summary of the method: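 First, ME-180 AP-1-bla cells were cultured overnight at 37 °C in low-serum Opti-MEM. Next, titrated compounds with EC50 EGF were incubated 5 hours. Finally, CCF4 was added for 2.5 hours and the 460/530 nm ratio recorded.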

[2] = molecular target: Cytochrome P450 1A2 (Homo sapiens) (UniProt P05177); assay: p450-cyp1a2 (AID 410; calls by dose curve; also: potency is read from the fitted curve at half-maximal effect;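 as to activity change, negative = inhibition: -100% = full effect of reference inhibitor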)
Cytochrome P450 1A2 (Homo sapiens), sequence (P05177 whole entry, looked up): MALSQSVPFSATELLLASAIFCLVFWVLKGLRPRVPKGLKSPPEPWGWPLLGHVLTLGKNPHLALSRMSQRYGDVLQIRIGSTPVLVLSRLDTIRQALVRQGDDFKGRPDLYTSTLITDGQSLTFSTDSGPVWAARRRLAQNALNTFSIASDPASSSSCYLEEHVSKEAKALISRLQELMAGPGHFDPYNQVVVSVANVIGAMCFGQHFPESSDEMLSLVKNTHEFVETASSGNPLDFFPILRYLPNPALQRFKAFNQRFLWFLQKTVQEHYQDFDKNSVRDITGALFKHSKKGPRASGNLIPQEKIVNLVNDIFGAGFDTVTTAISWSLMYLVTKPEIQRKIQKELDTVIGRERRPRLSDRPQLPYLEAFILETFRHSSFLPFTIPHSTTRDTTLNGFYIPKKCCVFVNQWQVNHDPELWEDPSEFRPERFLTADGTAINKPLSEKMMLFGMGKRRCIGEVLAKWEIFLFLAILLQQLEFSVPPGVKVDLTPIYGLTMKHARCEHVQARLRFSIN
Summary of the method: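 Luminescent readout of luciferin formed from Luciferin-ME by human CYP1A2; data normalized against complete inhibition by 57 uM furafylline. Enzyme 20nM, substrate 100uM at Km, 100mM KPO4 buffer, 60 min reaction at room temperature.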

[3] = NFAT Signaling Pathway (AID 444); settings: Jurkat NFAT-bla M1, carbachol, beta-lactamase ratio, 5 h;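 also: carbachol stimulus at about its EC50 of 1 µM final; % is scaled to controls: 0 for no effect and ±100 for the full control effect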
Summary of the method: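 Read-out: CCF4 FRET ratio (460 nm/530 nm) after 1 h RT dye loading, used for %activity and AC50 from titration series. Cells: Jurkat NFAT-β-lactamase/M1 line, treated with compound plus 1 uM carbachol for 5 h, 37 °C.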

[4] = Stat Signaling Pathway (AID 446); settings: ME-180 (cervical carcinoma) SIE beta-lactamase reporter, IL-6 stimulated, 5 h;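 also: ME-180 cervical cancer cells given 40 pM IL-6 alongside compound; SIE-controlled beta-lactamase reporter measured as 460/530 nm FRET emission ratio; % is scaled to controls: 0 for no effect and ±100 for the full control effect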
Summary of the method: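 IL-6/STAT signaling read in ME-180 cells via an SIE beta-lactamase reporter. Stimulus was 40 pM IL-6 (its AC50) for 5 hrs, so both activation and inhibition register.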

[5] = molecular target: Glucocorticoid receptor (Homo sapiens) (UniProt P04150); assay: GR-GFP Redistribution (AID 450;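 active = compounds whose dose series gives a full or clear partial fitted curve of increased nuclear translocation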; also: potency is read from the fitted curve at half-maximal effect); settings: U2OS GR-GFP nuclear translocation, laser cytometry, 2 h
Glucocorticoid receptor (Homo sapiens), sequence (P04150 whole entry, looked up, the tested form may be a part): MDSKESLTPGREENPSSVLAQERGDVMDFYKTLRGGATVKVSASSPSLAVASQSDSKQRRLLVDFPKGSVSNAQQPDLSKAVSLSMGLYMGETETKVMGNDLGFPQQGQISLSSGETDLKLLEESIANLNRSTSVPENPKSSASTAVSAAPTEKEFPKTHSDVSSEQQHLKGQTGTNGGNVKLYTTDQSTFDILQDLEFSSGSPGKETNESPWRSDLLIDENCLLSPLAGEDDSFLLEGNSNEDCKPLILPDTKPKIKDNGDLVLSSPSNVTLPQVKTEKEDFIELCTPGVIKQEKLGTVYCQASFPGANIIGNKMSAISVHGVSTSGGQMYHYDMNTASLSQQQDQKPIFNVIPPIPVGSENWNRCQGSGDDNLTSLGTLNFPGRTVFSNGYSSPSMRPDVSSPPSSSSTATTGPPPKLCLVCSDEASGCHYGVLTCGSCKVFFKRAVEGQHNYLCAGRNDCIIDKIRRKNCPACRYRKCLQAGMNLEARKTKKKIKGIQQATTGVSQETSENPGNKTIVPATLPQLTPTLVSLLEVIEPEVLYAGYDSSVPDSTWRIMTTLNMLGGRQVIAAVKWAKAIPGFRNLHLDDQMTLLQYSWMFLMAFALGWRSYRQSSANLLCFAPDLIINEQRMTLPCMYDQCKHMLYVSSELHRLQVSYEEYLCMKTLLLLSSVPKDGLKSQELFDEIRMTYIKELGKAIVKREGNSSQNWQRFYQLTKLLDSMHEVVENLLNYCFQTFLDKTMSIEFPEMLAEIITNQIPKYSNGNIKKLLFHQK

[6] = molecular target: Glucocorticoid receptor (Homo sapiens) (UniProt P04150); assay: GR-EFC Redistribution (AID 451; calls by dose curve; also: potency is read from the fitted curve at half-maximal effect); settings: CHO-K1 GR-EFC translocation, beta-gal luminescence, 2 h
Summary of the method: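 Translocation of GR-ED fusion to nuclear EA restores b-gal, read by luminescence after 1 h room-temperature detection. Engineered CHO-K1 biosensor cells, 1,000/well, exposed 2 h at 37 C to titrations up to 46 uM final.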

[7] = molecular target: Mitogen-activated protein kinase 10 (Mus musculus) (UniProt Q61831); assay: JNK3 AlphaScreen Assay (AID 530);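 also: kinase came from lysate of stimulated human HepG2 cells; signal reports phosphorylation of biotinylated GST-cJun 1-79 at Ser73 with 10 µM ATP; % is scaled to controls: 0 for no effect and ±100 for the full control effect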
Summary of the method: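 Compound titrations were preincubated 15 minutes at room temperature with substrate, antibody and pre-activated JNK3-containing HepG2 lysate. Reactions were started with 10 uM ATP and stopped with EDTA-containing bead buffer for AlphaScreen detection.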

[8] = molecular target: 3',5'-cyclic-AMP phosphodiesterase 4B (Homo sapiens) (UniProt Q07343); assay: qHTS Assay for Inhibitors of PDE-IV (AID 607; active = well fitted activation curve with a large enough effect in the main read-out, with a control signal flat, not every such curve was filed as active; also: % of control where 0% means no effect)
3',5'-cyclic-AMP phosphodiesterase 4B (Homo sapiens), sequence (Q07343 whole entry, looked up): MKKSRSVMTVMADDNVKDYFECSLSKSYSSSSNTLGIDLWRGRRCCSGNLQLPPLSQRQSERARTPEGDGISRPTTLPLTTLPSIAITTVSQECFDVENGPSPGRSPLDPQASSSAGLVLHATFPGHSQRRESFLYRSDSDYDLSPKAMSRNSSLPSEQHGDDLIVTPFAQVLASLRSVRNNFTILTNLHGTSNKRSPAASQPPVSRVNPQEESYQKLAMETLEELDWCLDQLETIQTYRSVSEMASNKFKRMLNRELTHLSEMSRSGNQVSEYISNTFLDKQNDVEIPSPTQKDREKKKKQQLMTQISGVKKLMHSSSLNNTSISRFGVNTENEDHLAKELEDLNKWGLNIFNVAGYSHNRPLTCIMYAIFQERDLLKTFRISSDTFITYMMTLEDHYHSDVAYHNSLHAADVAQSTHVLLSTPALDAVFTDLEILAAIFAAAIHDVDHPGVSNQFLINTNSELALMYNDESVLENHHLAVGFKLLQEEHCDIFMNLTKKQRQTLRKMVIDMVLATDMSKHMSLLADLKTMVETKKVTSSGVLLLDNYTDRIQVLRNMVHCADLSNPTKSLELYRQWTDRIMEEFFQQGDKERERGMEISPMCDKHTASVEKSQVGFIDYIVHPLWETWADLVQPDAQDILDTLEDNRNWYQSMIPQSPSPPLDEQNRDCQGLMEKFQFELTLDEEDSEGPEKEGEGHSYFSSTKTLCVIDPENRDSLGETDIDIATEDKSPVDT
Summary of the method: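 Live HEK293 cells with a modified cyclic nucleotide-gated (CNG) channel report intracellular cAMP via membrane-potential dye fluorescence (ex 535/em 590 nm). Endogenous PDE-IV was targeted. Compounds were tested at up to 22.9 uM final; RO 20-1724 100 uM served as control.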

[9] = molecular target: Guanine nucleotide-binding protein G(i) subunit alpha-1 (Homo sapiens) (UniProt P63096); assay: qHTS Assay for Inhibitors of RGS12 GoLoco Motif Activity (Green Fluorophore) (AID 879; active = well fitted curve in the direction sought with a large enough effect; an effect the other way counts as inactive or inconclusive;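 also: 0% = labeled peptide with Gαi1 and full inhibition = labeled peptide alone without protein; negative values mean loss of peptide binding seen as reduced polarization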)
Guanine nucleotide-binding protein G(i) subunit alpha-1 (Homo sapiens), sequence (P63096 whole entry, looked up): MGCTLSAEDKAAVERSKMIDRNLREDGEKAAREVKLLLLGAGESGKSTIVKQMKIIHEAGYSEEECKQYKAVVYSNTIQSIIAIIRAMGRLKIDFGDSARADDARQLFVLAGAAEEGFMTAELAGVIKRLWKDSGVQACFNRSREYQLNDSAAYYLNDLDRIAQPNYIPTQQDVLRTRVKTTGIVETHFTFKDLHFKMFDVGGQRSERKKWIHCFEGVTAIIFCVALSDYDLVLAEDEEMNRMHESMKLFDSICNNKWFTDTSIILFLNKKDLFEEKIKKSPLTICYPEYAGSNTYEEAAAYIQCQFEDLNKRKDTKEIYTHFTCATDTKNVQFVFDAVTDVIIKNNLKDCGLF
Summary of the method: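 Fluorescence polarization assay: 50 nM Gαi1 with 10 nM FITC-labeled RGS12 GoLoco peptide in 10 mM Tris pH 7.5, 150 mM NaCl, 0.1 mM GDP, 0.05% NP40, 10 min at room temperature with compound.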

[10] = molecular target: Cytochrome P450 3A4 (Homo sapiens) (UniProt P08684); assay: qHTS Assay for Activators of Cytochrome P450 3A4 (AID 885; active = well fitted curve in the direction sought with a large enough effect; an effect the other way counts as inactive or inconclusive; also: nearly all actives have a fitted effect of over 65% in size)
Summary of the method: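 Quantitative HTS format: compounds preincubated with 20nM human CYP3A4 and Luciferin-PPXE substrate at KM, reaction started by NADPH regeneration, stopped after 60 min, luciferase luminescence read 20 min later.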

[11] = qHTS Assay for Identification of Small Molecule Agonists for Thrombopoietin (TPO) Signaling Pathway (AID 917; active = well fitted curve in the direction sought with a large enough effect; an effect the other way counts as inactive or inconclusive; also: % is scaled to controls: 0 for no effect and ±100 for the full control effect)
Summary of the method: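 We measured Glycoprotein IIb promoter–luciferase output in IL-3-starved Ba/F3 murine cells expressing the human TPO receptor after 24 hrs at 37 C with compounds and 26 pM TPO.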

[12] = molecular target: Muscarinic acetylcholine receptor M1 (Rattus norvegicus) (UniProt P08482); assay: qHTS Assay for Antagonists of Acetylcholine Muscarinic M1 Receptor: Measurement of IP-One Response (AID 944; active = well fitted curve in the direction sought with a large enough effect; an effect the other way counts as inactive or inconclusive; also: nearly all actives have a fitted effect of over 75% in size)
Muscarinic acetylcholine receptor M1 (Rattus norvegicus), sequence (P08482 whole entry, looked up): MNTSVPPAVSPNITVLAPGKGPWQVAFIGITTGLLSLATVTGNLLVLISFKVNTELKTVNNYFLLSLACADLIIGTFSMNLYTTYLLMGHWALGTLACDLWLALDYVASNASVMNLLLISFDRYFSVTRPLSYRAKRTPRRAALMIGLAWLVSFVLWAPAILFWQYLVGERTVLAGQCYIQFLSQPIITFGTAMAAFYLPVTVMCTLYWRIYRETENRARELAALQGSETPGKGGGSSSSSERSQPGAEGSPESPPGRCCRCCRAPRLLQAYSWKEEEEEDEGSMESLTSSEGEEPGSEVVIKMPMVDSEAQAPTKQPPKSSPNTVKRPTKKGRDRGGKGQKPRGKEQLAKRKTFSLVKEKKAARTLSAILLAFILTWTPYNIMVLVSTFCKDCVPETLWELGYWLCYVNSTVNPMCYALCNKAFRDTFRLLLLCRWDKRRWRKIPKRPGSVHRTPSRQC
Summary of the method: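 M1-CHO (rat), 2000 cells/well, overnight recovery; cpd 10 min; carbachol EC80 (200 nM), 30 min, HEPES buffer + 50 mM LiCl pH 7.4; IP-One HTRF, Ex 337, Em 620/665 nm.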

[13] = molecular target: Pyruvate kinase PKM (Homo sapiens) (UniProt P14618); assay: qHTS Assay for Activators of Human Muscle Pyruvate Kinase (AID 954; active = well fitted curve in the direction sought with a large enough effect, not every such curve was filed as active;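 also: 0% = uninhibited enzyme and -100% = no enzyme or full thiadiazolimine inhibition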)
Pyruvate kinase PKM (Homo sapiens), sequence (P14618 whole entry, looked up): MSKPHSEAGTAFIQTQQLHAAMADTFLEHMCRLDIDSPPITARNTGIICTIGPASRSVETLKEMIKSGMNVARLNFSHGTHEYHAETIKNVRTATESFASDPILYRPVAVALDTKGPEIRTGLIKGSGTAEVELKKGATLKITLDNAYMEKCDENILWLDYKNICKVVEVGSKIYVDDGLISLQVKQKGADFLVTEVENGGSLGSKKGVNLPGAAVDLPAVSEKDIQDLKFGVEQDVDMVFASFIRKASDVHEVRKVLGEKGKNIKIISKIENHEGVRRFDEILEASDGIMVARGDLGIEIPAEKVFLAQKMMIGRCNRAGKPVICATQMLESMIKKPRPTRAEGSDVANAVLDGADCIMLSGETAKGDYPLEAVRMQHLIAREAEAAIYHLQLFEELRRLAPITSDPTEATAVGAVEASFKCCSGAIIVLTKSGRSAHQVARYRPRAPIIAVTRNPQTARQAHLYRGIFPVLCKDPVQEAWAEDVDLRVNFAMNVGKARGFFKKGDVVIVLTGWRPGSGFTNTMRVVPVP
Summary of the method: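 Enzyme was run at intermediate activity so both inhibitors and activators could be detected. ATP formed from ADP and PEP by 0.1 nM human PKM2 during a 1 h room-temperature incubation was quantified by coupled luciferase luminescence.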

[14] = molecular target: Alpha-galactosidase A (Homo sapiens) (UniProt P06280); assay: Counterscreen for Glucocerebrosidase Inhibitors: qHTS Assay for Human alpha-Galactosidase at pH 4.5 (AID 992; active = well fitted curve in the direction sought with a large enough effect; an effect the other way counts as inactive or inconclusive; also: 0% is about no effect)
Alpha-galactosidase A (Homo sapiens), sequence (P06280 whole entry, looked up): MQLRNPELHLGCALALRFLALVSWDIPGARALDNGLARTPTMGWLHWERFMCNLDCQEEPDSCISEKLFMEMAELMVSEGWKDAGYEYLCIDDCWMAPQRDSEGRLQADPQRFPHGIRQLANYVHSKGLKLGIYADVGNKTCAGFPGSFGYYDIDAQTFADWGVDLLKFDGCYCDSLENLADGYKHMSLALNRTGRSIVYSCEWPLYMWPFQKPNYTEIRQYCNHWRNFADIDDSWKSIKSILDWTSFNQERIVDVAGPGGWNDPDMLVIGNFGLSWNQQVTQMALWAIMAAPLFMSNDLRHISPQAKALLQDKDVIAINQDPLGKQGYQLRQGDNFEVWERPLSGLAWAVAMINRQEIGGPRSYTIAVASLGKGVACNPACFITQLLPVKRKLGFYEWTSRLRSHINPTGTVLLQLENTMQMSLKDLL
Summary of the method: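 Read-out is 4-methylumbelliferone fluorescence (365 nm excitation, 440 nm emission) after a pH 10 NaOH/glycine stop. Reactions held 2 nM enzyme and 80 uM substrate at pH 4.5 for 20 min at room temperature.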

[15] = molecular target: alpha-glucosidase (Oryza sativa, rice) (UniProt Q653V4); assay: Counterscreen for Glucocerebrosidase Inhibitors: qHTS Assay for Rice alpha-Glucosidase at pH 5.0 (AID 997; active = well fitted curve in the direction sought with a large enough effect; an effect the other way counts as inactive or inconclusive;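 also: 0% = full activity with enzyme and -100% = basal without enzyme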)
Summary of the method: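 Rice alpha-glucosidase (4 nM final) with 400 uM 4-methylumbelliferyl-alpha-D-glucopyranoside in citrate buffer pH 5.0, 20 min at room temperature, stopped at pH 10; fluorescence 365/440 nm, compounds 0.7 nM–77 uM, AC50 from Hill fits.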

[16] = molecular target: Cytochrome P450 2C9 (Homo sapiens) (UniProt P11712); assay: qHTS Assay for Inhibitors and Substrates of Cytochrome P450 2C9 (AID 883; active = well fitted curve in the direction sought with a large enough effect; an effect the other way counts as inactive or inconclusive; also: % is scaled to controls: 0 for no effect and ±100 for the full control effect; nearly all actives have a fitted effect of over 60% in size)
Cytochrome P450 2C9 (Homo sapiens), sequence (P11712 whole entry, looked up): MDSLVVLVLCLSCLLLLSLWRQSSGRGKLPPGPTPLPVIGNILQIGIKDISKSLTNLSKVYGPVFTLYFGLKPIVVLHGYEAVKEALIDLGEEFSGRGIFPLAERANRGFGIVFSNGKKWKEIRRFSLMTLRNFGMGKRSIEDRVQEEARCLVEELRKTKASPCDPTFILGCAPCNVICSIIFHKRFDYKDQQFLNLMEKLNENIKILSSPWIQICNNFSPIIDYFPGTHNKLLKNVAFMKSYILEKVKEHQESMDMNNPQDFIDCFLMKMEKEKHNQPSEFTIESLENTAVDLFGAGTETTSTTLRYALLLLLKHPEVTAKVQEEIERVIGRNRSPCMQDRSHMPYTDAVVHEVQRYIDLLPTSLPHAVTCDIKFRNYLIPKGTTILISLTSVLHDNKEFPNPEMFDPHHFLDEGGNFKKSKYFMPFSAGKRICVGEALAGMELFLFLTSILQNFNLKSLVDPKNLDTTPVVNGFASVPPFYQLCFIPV
Summary of the method: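 Luminescent read-out of deoxyluciferin hydroxylation, normalized to 57uM sulphaphenazole (AC100). Reaction: 10nM enzyme, 100uM Luciferin-H (equal to KM), 25mM KPO4, 10 min compound preincubation, then 60 min with NADPH regeneration, both at 37C.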

[17] = molecular target: Pyruvate kinase (Leishmania mexicana) (UniProt Q27686); assay: qHTS Validation Assay for Inhibitors of Leishmania Mexicana Pyruvate Kinase (AID 945; active = well fitted curve in the direction sought with a large enough effect; an effect the other way counts as inactive or inconclusive;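 also: 0% = DMSO only neutral control wells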)
Pyruvate kinase (Leishmania mexicana), sequence (Q27686 2-499 E452W): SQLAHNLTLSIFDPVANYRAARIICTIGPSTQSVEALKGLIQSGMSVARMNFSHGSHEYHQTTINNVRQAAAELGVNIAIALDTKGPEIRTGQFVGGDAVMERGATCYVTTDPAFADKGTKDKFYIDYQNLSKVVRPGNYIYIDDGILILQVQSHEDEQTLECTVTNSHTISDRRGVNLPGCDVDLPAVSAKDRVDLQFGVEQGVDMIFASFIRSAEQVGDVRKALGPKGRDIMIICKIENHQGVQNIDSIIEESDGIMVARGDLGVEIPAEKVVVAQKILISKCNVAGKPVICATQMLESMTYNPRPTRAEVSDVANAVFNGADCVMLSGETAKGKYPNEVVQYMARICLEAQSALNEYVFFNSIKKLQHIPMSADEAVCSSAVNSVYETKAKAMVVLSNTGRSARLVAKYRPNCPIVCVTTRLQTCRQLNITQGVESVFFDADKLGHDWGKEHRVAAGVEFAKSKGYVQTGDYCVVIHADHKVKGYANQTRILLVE
Summary of the method: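 The enzyme is a highly purified E451W mutant of LmPYK used at 0.2 nM. It converts 0.5 mM PEP and 0.1 mM ADP over 1 h at room temperature; product ATP is quantified by luciferase luminescence relative to DMSO controls.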

[18] = at 7.69 µM (top of the series) unless noted

C[N+](C)(C)/N=C\c1ccc(O)c(O)c1
inactive: activity change, negative = inhibition [1, 18] 4.59% | activity change, negative = inhibition [3, 18] 8.29% | activity, negative = inhibition [4, 18] 3.02% | Potency [5] > 46 µM | Potency [6] > 9.22 µM | Potency [7] | Potency [8]
active: Potency [2] 10 µM

Cc1nnc(SCC2=C(C(=O)O)N3C(=O)[C@@H](NC(=O)Cn4cnnn4)[C@@H]3SC2)s1
inactive: activity change, negative = inhibition ([1]; at 17.2 µM (top of the series)) 3.67% | activity change, negative = inhibition ([1]; at 38 µM (top of the series)) 2.44% | Potency [2] | activity change, negative = inhibition ([3]; at 17.2 µM (top of the series)) 2.74% | activity change, negative = inhibition ([3]; at 38 µM (top of the series)) -2.96% | activity, negative = inhibition ([4]; at 17.2 µM (top of the series)) 8.89% | activity, negative = inhibition ([4]; at 38 µM (top of the series)) -5.18% | Potency [7] | Potency [8] | outcome [9] | Potency [10] | outcome [11] | Potency [12] | outcome [13] | outcome [14] | Potency [15]

Nc1ncnc2c1ncn2[C@@H]1CCCO1
inactive: activity change, negative = inhibition [1, 18] 2.44% [at 38 µM] | Potency [2] | activity change, negative = inhibition [3, 18] -4.45% [at 38 µM] | activity, negative = inhibition [4, 18] -7.91% [at 38 µM] | Potency [5] > 46 µM | Potency [6] > 46 µM | Potency [7] | Potency [8] | outcome [9] | Potency [16] | outcome [11] | Potency [12] | outcome [17] | outcome [13] | outcome [14] | Potency [15]

C[N+]1(NCC[N@@+]2(C)CCc3ccccc3C2)CCCCC1
inactive: activity change, negative = inhibition [1, 18] -4.59% | Potency [2] | activity change, negative = inhibition [3, 18] -23.2% | activity, negative = inhibition [4, 18] 7.24% | Potency [5] > 46 µM | Potency [6] > 9.22 µM | Potency [7] | Potency [8]

CN1C[C@H](c2ccccc2)C(O)([C@]2(c3ccccc3)CN(C)C[C@@H](c3ccccc3)C2=O)[C@H](c2ccccc2)C1 (stereo partly specified)
inactive: activity change, negative = inhibition [1, 18] 0.442% | Potency [2] | activity change, negative = inhibition [3, 18] -6.86% | activity, negative = inhibition [4, 18] 10% | Potency [5] > 46 µM | Potency [6] > 9.22 µM | Potency [7] | Potency [8]
